This note sets out measurements from PubChem BioAssay (Tox21).

Experiment [1] is described as follows: qHTS assay for small molecule agonists of the p53 signaling pathway (AID 651631; calls by dose curve; note: potency is the fitted concentration of half-maximal effect; nearly all actives have a fitted effect of over 15% in size). The method in brief:
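p53RE-bla HCT-116 cells; compounds 16 h, 37 °C; LiveBLAzer B/G FRET substrate 2 h RT; fluorescence intensity read-out, qHTS format.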

Experiment [2] can be described thus: qHTS assay for small molecule agonists of the p53 signaling pathway - cell viability (AID 651633; calls by dose curve; note: nearly all actives have a fitted effect of over 30% in size; note: potency is the fitted concentration of half-maximal effect). Put shortly: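 p53RE-bla cells, seeded at 4,000 per well and rested 5 h at 37 C/5% CO2, received compounds in DMSO for 16 h at 37 C. CellTiter-Glo was then added, and luminescence was read after 30 min at room temperature to gauge cytotoxicity.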
Experiment [3] is described as follows: qHTS assay for small molecules that induce genotoxicity in human embryonic kidney cells expressing luciferase-tagged ATAD5 - cell viability (AID 651634; calls by dose curve; note: nearly all actives have a fitted effect of over 25% in size; note: potency is the fitted concentration of half-maximal effect). Put shortly:
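HEK293T cells expressing luciferase-tagged ATAD5 were exposed to compound or DMSO for 15.5 hr at 37C, 5% CO2. Viability was then read as live-cell protease activity by CellTiter-Fluor fluorescence after 30 min at 37C.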

Experiment [4] can be described thus: qHTS assay for small molecule disruptors of the mitochondrial membrane potential (AID 720635). Note: potency is the fitted concentration of half-maximal effect. The method in brief: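 HepG2 cells (2,000/well) attached overnight at 37C, then took compound for 1 hr at 37C, 5% CO2. Mito-MPS dye was added for 30 min; fluorescence was read at 490/535 nm (monomers) and 540/590 nm (aggregates).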
Experiment [5] can be described thus: qHTS assay to test for compound auto fluorescence at 590 nm (red) in HepG2 cells (AID 720674). Note: % is set by controls: 0 for no effect and ±100 for the full control effect. Put shortly: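 Rose Bengal sodium served as the red fluorophore standard. HepG2 monolayers (overnight attachment, MEM with 10% FBS) were exposed to test compounds for 1 hr at 37 C and read at Ex 540/Em 590 nm.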
Experiment [6] can be described thus: qHTS assay to test for compound auto fluorescence at 535 nm (green) in HepG2 cells (AID 720675). Note: % is set by controls: 0 for no effect and ±100 for the full control effect.
Experiment [7] in a line: qHTS assay to test for compound auto fluorescence at 460 nm (blue) in HEK293 cells (AID 720678). Note: % is set by controls: 0 for no effect and ±100 for the full control effect. Put shortly:
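Intrinsic compound fluorescence is recorded in live HEK293 cultures after overnight incubation at 37C, 5% CO2, using excitation 405 nm and emission 460 nm. Values are referenced to triamterene.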

Experiment [8] in a line: qHTS assay to test for compound auto fluorescence at 590 nm (red) in HEK293 cells (AID 720679). Note: % is set by controls: 0 for no effect and ±100 for the full control effect. The method in brief:
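Red autofluorescence, HEK293 cells: 2,000 cells/well; attach 4-5 hr 37C; add 23 nL cpd or DMSO; incubate o/n 37C 5% CO2; read Ex540/Em590; Rose Bengal sodium reference.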

The nature of experiment [9]: qHTS assay to test for compound auto fluorescence at 535 nm (green) in HEK293 cells (AID 720680). Note: % is set by controls: 0 for no effect and ±100 for the full control effect.
Experiment [10] in a line: qHTS assay to test for compound auto fluorescence at 460 nm (blue) in HEK293 cell free culture (AID 720681). Note: % is set by controls: 0 for no effect and ±100 for the full control effect. Put shortly:
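Test compounds were pinned into cell-free culture medium (DMEM with 10% FBS) and fluorescence was read directly at Ex/Em 405/460 nm. Signals were expressed as fluorescence equivalents of triamterene, with DMSO vehicle as control.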

The nature of experiment [11]: qHTS assay to test for compound auto fluorescence at 535 nm (green) in HEK293 cell free culture (AID 720682). Note: % is set by controls: 0 for no effect and ±100 for the full control effect. The method in brief: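 Cell-free medium (DMEM, 10% FBS) receives compound or DMSO by pintool. Plate read directly at Ex 485/Em 535 nm. Signal converted to fluorescein equivalency.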
Experiment [12] is described as follows: qHTS assay to test for compound auto fluorescence at 590 nm (red) in HEK293 cell free culture (AID 720683). Note: % is set by controls: 0 for no effect and ±100 for the full control effect. The method in brief: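 Tox21 10K library compounds were pinned into cell-free DMEM with 10% FBS and fluorescence was read at excitation 540 nm. Activity is expressed as Rose Bengal sodium equivalency.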
Experiment [13] in a line: qHTS assay to test for compound auto fluorescence at 590 nm (red) in HepG2 cell free culture (AID 720684). Note: % is set by controls: 0 for no effect and ±100 for the full control effect. Put shortly:
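Red fluorescence (540 nm excitation, 590 nm emission) was measured after compound transfer into cell-free MEM supplemented with 10% FBS. Values are equivalencies against Rose Bengal sodium.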

A short description of experiment [14]: qHTS assay to test for compound auto fluorescence at 460 nm (blue) in HepG2 cell free culture (AID 720685). Note: % is set by controls: 0 for no effect and ±100 for the full control effect. The method in brief:
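Compound (23 nL) or DMSO pinned into cell-free MEM with 10% FBS; blue fluorescence read at 405/460 nm excitation/emission, expressed as auto-fluorescence equivalency to triamterene.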

Experiment [15] in a line: qHTS assay to test for compound auto fluorescence at 535 nm (green) in HepG2 cell free culture (AID 720686). Note: % is set by controls: 0 for no effect and ±100 for the full control effect.
Experiment [16] is described as follows: qHTS assay to test for compound auto fluorescence at 460 nm (blue) in HepG2 cells (AID 720687). Note: % is set by controls: 0 for no effect and ±100 for the full control effect. The method in brief: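 Cells (2,000/well in MEM with 10% FBS) attached overnight at 37 C, then were exposed to compound or DMSO for 1 hr at 37 C, 5% CO2. Fluorescence read at Ex/Em 405/460 nm, expressed as triamterene-equivalent signal.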
Experiment [17] in a line: qHTS assay for small molecule disruptors of the mitochondrial membrane potential - cell viability (AID 720634; calls by dose curve; note: nearly all actives have a fitted effect of over 20% in size; note: potency is the fitted concentration of half-maximal effect). Put shortly: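 HepG2 cells seeded overnight at 37 C, then exposed to compound or DMSO for 1 hr at 37 C, 5% CO2. m-MPI dye added, then CellTiter-Glo for 30 min at room temperature; viability read as ATP luminescence.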
Experiment [18] can be described thus: qHTS assay for small molecules that induce genotoxicity in human embryonic kidney cells expressing luciferase-tagged ATAD5 (AID 651632). Note: % is set by controls: 0 for no effect and ±100 for the full control effect; nearly all actives have a fitted effect of over 15% in size. Put shortly: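 HEK293T cells carrying a luciferase reporter tagged to ATAD5 were exposed to compound or DMSO vehicle for 16 hr at 37C, 5% CO2. Amplite was added, and after 30 min at room temperature luciferase activity was read as a marker of ATAD5 induction.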

The target of experiment [19] is Glucocorticoid receptor (Homo sapiens) (UniProt P04150). Briefly: qHTS assay to identify small molecule agonists of the glucocorticoid receptor (GR) signaling pathway (AID 720691; active = well fitted activation curve with a large enough effect in the signal ratio in the repeat runs, not every such curve was filed as active; the % refers to the signal ratio; note: % is set by controls: 0 for no effect and ±100 for the full control effect). The conditions noted are these: GR-bla HeLa, beta-lactamase reporter ratio, 18 h; activation: at 62.4 µM (top of the series). The method in brief: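 GR-bla HeLa cells (beta-lactamase reporter under glucocorticoid response element) were plated 4 h at 37 C/5% CO2, given compounds in DMSO, and incubated 18 h at 37 C. LiveBLAzer B/G FRET substrate was added for 2 h at room temperature, then fluorescence intensity read.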

For experiment [20] the target is unchanged. Briefly: qHTS assay to identify small molecule antagonists of the glucocorticoid receptor (GR) signaling pathway (AID 720692; active = well fitted inhibition curve with a large enough effect in the signal ratio in the repeat runs, not every such curve was filed as active; the % refers to the signal ratio; note: % is set by controls: 0 for no effect and ±100 for the full control effect). The method in brief: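 GR-bla HeLa cells (beta-lactamase reporter under glucocorticoid response element) were pre-plated 4 h at 37 C, treated with compounds plus 5 nM dexamethasone (final) for 18 h, then read by LiveBLAzer B/G FRET fluorescence after 2 h.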

Unmarked numbers belong to inactive results. Records with an inconclusive call do not appear. The source made the active and inactive calls. Unless noted, calls come from the whole dose curve; as a rule, active = well fitted curve in the direction sought with a large enough effect in the repeat runs; inconclusive = weak or mixed curves; inactive = no such curve, though single readings can be large; an effect the other way counts as inactive or inconclusive.

Sequence of Glucocorticoid receptor (Homo sapiens) (P04150 whole entry, looked up): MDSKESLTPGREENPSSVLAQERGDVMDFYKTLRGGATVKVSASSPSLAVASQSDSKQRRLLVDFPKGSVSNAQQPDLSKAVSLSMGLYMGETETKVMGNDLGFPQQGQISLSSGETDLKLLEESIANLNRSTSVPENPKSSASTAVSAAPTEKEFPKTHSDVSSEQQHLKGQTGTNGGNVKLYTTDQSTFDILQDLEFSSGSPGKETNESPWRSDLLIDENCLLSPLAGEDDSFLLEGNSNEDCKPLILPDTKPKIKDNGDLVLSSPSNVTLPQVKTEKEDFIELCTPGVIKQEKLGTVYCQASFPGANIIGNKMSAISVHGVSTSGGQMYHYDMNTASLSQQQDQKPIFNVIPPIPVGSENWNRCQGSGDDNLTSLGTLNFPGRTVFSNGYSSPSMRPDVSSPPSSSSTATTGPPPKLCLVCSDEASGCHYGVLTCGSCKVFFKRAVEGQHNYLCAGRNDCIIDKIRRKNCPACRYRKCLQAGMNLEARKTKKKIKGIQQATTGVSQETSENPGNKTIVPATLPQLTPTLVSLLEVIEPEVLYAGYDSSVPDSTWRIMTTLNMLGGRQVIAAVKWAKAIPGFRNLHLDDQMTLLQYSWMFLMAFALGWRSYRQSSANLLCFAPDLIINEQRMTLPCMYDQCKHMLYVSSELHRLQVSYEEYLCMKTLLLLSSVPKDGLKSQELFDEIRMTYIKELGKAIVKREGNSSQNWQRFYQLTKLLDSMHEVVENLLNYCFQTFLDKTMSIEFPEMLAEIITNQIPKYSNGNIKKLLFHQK

Regarding `C=C(C)C(=O)OCC(O)COc1ccc(C(C)(C)c2ccc(OCC(O)COC(=O)C(=C)C)cc2)cc1` (configuration not stated), the Potency was 68.6 µM (active) in experiment [1], 54.5 µM (active) in experiment [2], 21.7 µM (active) in experiment [3] and 5.45 µM (active) in [4]. The Potency result in experiment [5], in experiment [6], in experiment [7], in [8], in experiment [10] and in experiment [12] was “inactive” throughout. The Potency entry in experiment [13], in [14], in experiment [15] and in experiment [16] was “inactive” throughout. The result in experiment [9] and in [11] was inactive.

As for `Cc1cc(C2CCCCC2)n(O)c(=O)c1`, the Potency is 8.04 µM (active) in experiment [1] and 3.2 µM (active) in experiment [4]. For the same compound, the Potency entry in experiment [2], in experiment [3] and in [17] was “inactive” throughout. In addition, the fluorescence, relative to Rose Bengal in experiment [5] is 0.33% [at 18.6 µM]. The fluorescence, % of triamterene in [7] is -0.0951% [at 18.6 µM]. In addition, the fluorescence, % of fluorescent control in experiment [8] is -0.0357% [at 18.6 µM]; in experiment [10] it was -0.0092% [at 18.6 µM]; in experiment [12], 0.0163% [at 18.6 µM]; in experiment [14], 0.0075% [at 18.6 µM]; in experiment [16] it was 0.0031% [at 18.6 µM]. Further, the fluorescence, % of fluorescein in experiment [9] is 0.0799% [at 18.6 µM]. Besides, the activity change in [11] is 0.0414% [at 18.6 µM]. Also, in experiment [13], the fluorescence, % of Rose Bengal was -0.0195% [at 18.6 µM]. Moreover, in [15], the fluorescence, % of fluorescein control was 0.005% [at 18.6 µM].

On to `C[n+]1ccn(Cc2ccccc2)c1`, for which the Potency entry in experiment [18], in [2], in [3], in [17], in [4] and in experiment [5] was “inactive” throughout. Besides, the Potency entry in experiment [6], in experiment [7], in experiment [8], in experiment [10], in experiment [12] and in experiment [13] was “inactive” throughout. Besides, the Potency result in experiment [15], in experiment [16], in experiment [19] and in [20] was “inactive” throughout. Also, the compound was classed as inactive in experiment [9] and in experiment [11].

As for `Cc1cc(O)c(Cl)c(C)c1Cl`, the Potency entry in experiment [18], in [5], in experiment [6], in experiment [7], in experiment [10] and in experiment [12] was “inactive” throughout. Also, the Potency entry in [13], in experiment [15], in experiment [16] and in experiment [19] was “inactive” in each case. For the same compound, the Potency was 68.6 µM (active) in experiment [2], 61.1 µM (active) in [3], 54.5 µM (active) in [17] and 1.93 µM (active) in [4]. For the same compound, the outcome in experiment [9] was inactive.

For the compound `C1CCCC1`, the Potency entry in experiment [18], in experiment [2], in experiment [3], in experiment [17], in experiment [4] and in [5] was “inactive” throughout. The Potency result in [6], in experiment [7], in experiment [8], in experiment [12], in [13] and in [14] was “inactive” throughout. Moreover, the Potency entry in experiment [15] and in [16] was “inactive” throughout. Moreover, the call in experiment [9] and in experiment [11] was inactive.

On to `CCCC(c1cc(C(C)(C)C)c(O)cc1C)c1cc(C(C)(C)C)c(O)cc1C`, for which the Potency result in [18], in experiment [5], in experiment [6], in [7], in experiment [8] and in experiment [10] was “inactive” throughout. Moreover, the Potency entry in [12], in experiment [13], in experiment [14], in experiment [15] and in experiment [16] was “inactive” throughout. In addition, the Potency in experiment [2] was 17.4 µM (active); in experiment [3] it was 31 µM (active); in experiment [17] it was 39 µM (active); in experiment [4], 3.9 µM (active). Further, in experiment [9], the result was inactive.
